Measured values reported in PubChem BioAssay (NCATS).
“And” between values parts separate entries of the source, which are not always exact repeats. Equal values may be shown once. Results filed as inconclusive are left out. The source made the active and inactive calls. Unless noted, calls follow the shape of the dose curve; as a rule, active = well fitted curve in the direction sought with a large enough effect; inconclusive = small, poorly fitted or top-dose-only effect, or another doubt; inactive = no such curve, though single readings can be large; an effect the other way counts as inactive or inconclusive.

Columns and labels:
[1] = target: Voltage-gated inwardly rectifying potassium channel KCNH2 (Homo sapiens) (UniProt Q12809); experiment: qHTS Assay for Small Molecule Inhibitors of the Human hERG Channel Activity (AID 588834);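 also: top concentration of the series differs between compounds; % is scaled to controls: 0 for no effect and ±100 for the full control effect; lower thallium flux fluorescence means stronger hERG block; nearly all actives have a fitted effect of over 50% in size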
How it was run: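 Step 1: BacMam hERG transduction of U2OS, 4 hrs RT. Step 2: overnight 37 °C, plate 2000 cells/well, 4 hr. Step 3: FluxOR load, compound 10 min, stimulate, read fluorescence.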

[2] = qHTS assay for small molecule agonists of the antioxidant response element (ARE) signaling pathway (AID 651741; active = well fitted activation curve with a large enough effect in the signal ratio; the % refers to the signal ratio; also: % of control where 0% means no effect)
How it was run: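 HepG2 ARE-bla reporter cells, 2,000/well; 5 h settle at 37 C/5% CO2; compound pin transfer (23 nL, DMSO); 16 h at 37 C; LiveBLAzer B/G FRET substrate, 2 h RT; fluorescence intensity read.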

[3] = qHTS assay for small molecule disruptors of the mitochondrial membrane potential - 1 hr assay (AID 651754; calls by dose curve; also: % is scaled to controls: 0 for no effect and ±100 for the full control effect; nearly all actives have a fitted effect of over 35% in size)
How it was run: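 In this qHTS format, a 1 hr compound treatment of HepG2 cells precedes Mito-MPS staining, and membrane potential is judged from aggregate (red) against monomer (green) fluorescence intensity.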

[4] = qHTS assay for small molecule disruptors of the mitochondrial membrane potential - 5 hr assay (AID 651755; calls by dose curve; also: % is scaled to controls: 0 for no effect and ±100 for the full control effect; nearly all actives have a fitted effect of over 40% in size)
How it was run: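 Read-out: ratiometric Mito-MPS fluorescence, green monomer (ex 490/em 535) vs red mitochondrial aggregate (ex 540/em 590). HepG2 cells treated 5 hr at 37C before 30 min dye loading.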

[5] = target: Tumor necrosis factor (Homo sapiens) (UniProt P01375); experiment: qHTS assay to identify small molecules that stimulate Tumor Necrosis Factor-alpha (TNF-alpha) secretion (AID 651757; active = well fitted curve in the direction sought with a large enough effect in the signal ratio; the % refers to the signal ratio; also: 0% is about no effect)
How it was run: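 Using 3000 THP-1 cells per well, compounds and controls were applied for 17 hrs at 37 C. Detection followed with two labeled anti-TNF-alpha antibodies (cryptate donor, XL665 acceptor) for 3 hr at room temperature, measured by TR-FRET.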

[6] = qHTS assay for environmental chemicals that activate the Aryl hydrocarbon Receptor (AhR) signaling pathway (AID 651777); conditions: 1A2-DRE human hepatoma cells, luciferase, 24 h; activation: hits give high values; also: % of control where 0% means no effect; nearly all actives have a fitted effect of over 15% in size
How it was run: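 1A2-DRE human hepatoma reporter line; 1,200 cells/well; cmpd or DMSO 24 h, 37 C/5% CO2; One-Glo 30 min RT; luciferase lum.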

[7] = target: Peroxisome proliferator-activated receptor alpha (Homo sapiens) (UniProt Q07869); experiment: qHTS assay for small molecule agonists of the peroxisome proliferator-activated receptor alpha (PPARalpha) signaling pathway (AID 651778); conditions: PathHunter PPARalpha complementation, chemiluminescence, 6 h; max response: hits give high values; also: % of control where 0% means no effect
How it was run: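 Enzyme-fragment complementation assay in which ligand-bound PPARalpha translocates and forms an active enzyme that generates chemiluminescence. Cells were plated overnight, exposed to compound for 6 hr at 37 C, and then given detection reagent for 60 min at room temperature.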

[8] = target: Nuclear receptor ROR-gamma (Homo sapiens) (UniProt P51449); experiment: qHTS assay for small molecule antagonists of the retinoid-related orphan receptor gamma (ROR-gamma) signaling pathway (AID 651802);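 also: CHO cells with doxycycline-induced ROR-gamma expression; luciferase reporter luminescence driven by ROR response element; series mostly up to about 92 µM; % is scaled to controls: 0 for no effect and ±100 for the full control effect; nearly all actives have a fitted effect of over 60% in size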
How it was run: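 Doxycycline-induced reporter activity in engineered CHO cells (TET-inducible ROR, RORE-LUC) was measured by luminescence after 16hr compound exposure at 37C.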

[9] = qHTS assay for small molecule agonists of the antioxidant response element (ARE) signaling pathway measured by Nrf2-dependant transcriptional activity (AID 720636; active = well fitted curve in the direction sought with a large enough effect in the repeat runs; an effect the other way counts as inactive or inconclusive;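 also: HepG2 cells with an ARE-driven luciferase reporter; % of control where 0% means no effect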)
How it was run: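 Cells: ARE-luc HepG2 with Nrf2-responsive luciferase. Medium contained 1% dialyzed FBS. Compound exposure lasted 16 hr at 37 C and 5% CO2, followed by ONE-Glo luciferase detection.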

[10] = qHTS assay for small molecule antagonists of the retinoid-related orphan receptor gamma (ROR-gamma) signaling pathway - cell viability counter screen (AID 720652; active = well fitted curve in the direction sought with a large enough effect in the repeat runs; an effect the other way counts as inactive or inconclusive;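 also: CHO reporter cells with doxycycline-induced ROR-gamma expression; series mostly up to about 92 µM; compound exposure lasted 16 hr before ATP read; % is scaled to controls: 0 for no effect and ±100 for the full control effect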)
How it was run: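 ATP-based viability readout in the ROR-gamma reporter CHO cells after 16 hr compound exposure under doxycycline induction.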

[11] = qHTS assay for cell viability of HEK293 cells (AID 743288); conditions: ATP luminescence (CellTiter-Glo), 18 h; max response: hits give low values; also: % is scaled to controls: 0 for no effect and ±100 for the full control effect; nearly all actives have a fitted effect of over 50% in size
How it was run: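 Viable-cell counts were inferred from luciferase-based ATP content in HEK293 cells seeded at 2,000/well, pre-incubated ≥5 h, then dosed with DMSO-solubilised compounds for 18 h at 37 C.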

[12] = qHTS assay for cell viability of the p53RE-bla HCT-116 cell line (AID 743292); also: % is scaled to controls: 0 for no effect and ±100 for the full control effect; nearly all actives have a fitted effect of over 55% in size
How it was run: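 HCT-116 p53RE-bla cells seeded 4,000/well; 5 h at 37 C; compound (DMSO) added; 16 h at 37 C; CellTiter-Glo added, 30 min RT; luminescence read.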

[13] = HepG2 viability counterscreen (readout 2: ATP content) against the NCATS DSHEA and TCM libraries (AID 1794840); also: 0% is about no effect
How it was run: (§1)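 Same wells read twice: first fluorescence from cleaved GF-AFC substrate (25 uM final, 30 min, 37C) for live-cell protease, then CellTiter-Glo luminescence after 30 min at room temperature for ATP. HepG2 cells were exposed ~24 h to substances.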

[14] = HepG2 viability counterscreen (readout 1: protease activity) against the NCATS DSHEA and TCM libraries (AID 1794841);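 also: cells exposed to compounds for about 24 h before the protease read; 0% is about no effect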
How it was run: as §1

[15] = target: Cytochrome P450 3A4 (Homo sapiens) (UniProt P08684); experiment: qHTS for inhibitors of CYP3A4 against the NCATS DSHEA and TCM libraries (AID 1919971);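 also: % is scaled to controls: 0 for no effect and ±100 for the full control effect; inhibition lowers luminescence from luciferin made by CYP3A4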
How it was run: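 Isoform-specific enzyme and substrate levels; enzyme-free wells as background. Reaction: 1x NADPH regenerating system, 30-45 min, room temperature, shielded from light; luminescent detection reagent added, 30 min.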

[16] = target: Cytochrome P450 2D6 (Homo sapiens) (UniProt P10635); experiment: qHTS for inhibitors of CYP2D6 against the NCATS DSHEA and TCM libraries (AID 1919972); also: % is scaled to controls: 0 for no effect and ±100 for the full control effect
How it was run: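 qHTS, concentration–response format with most substances from 19.5 nM. CYP2D6 + pro-luciferin substrate, 15 min with compound, then 1x NADPH regen, 30–45 min RT dark. Glo detection 30 min, luminescence. Quinidine control.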

[17] = KB-3-1 P-gp reporter qHTS against the NCATS DSHEA and TCM libraries (AID 1919975); also: 0% is about no effect
How it was run: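 KB-3-1 parental line, 1536-well qHTS: cells seeded, ~4 h attachment, pintool compound addition, ~72 h at 37C, then CellTiter-Glo, 30 min RT, luminescence. Concentration-response format.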

[18] = qHTS Counterscreen for compound interference against the NCATS DSHEA and TCM libraries (AID 1919978); conditions: firefly luciferase detection reagent interference, luminescence;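 also: compounds preincubated with 1 µM D-luciferin or buffer before detection reagent; % of control where 0% means no effect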
How it was run: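 Compounds, titrated from 19.5 nM to 39.8 uM final, were pinned onto 1 uM D-luciferin or plain 100 mM potassium phosphate. After 15 min at room temperature, luciferin detection reagent was added for 30 min before the luminescence read.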

[19] = Dual reporter qHTS for agonist of Pregnane X Receptor (hPXR) against the NCATS DSHEA and TCM libraries: Fluorescence readout (AID 1920058); also: 0% is about no effect
How it was run: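 In this qHTS counter-read, reporter-bearing HepG2 cells in charcoal-stripped serum received substances for approximately 24 h before viability was assessed fluorometrically with CellTiter-Fluor.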

[20] = target: Nuclear receptor subfamily 1 group I member 2 (Homo sapiens) (UniProt O75469); experiment: Dual reporter qHTS for agonist of Pregnane X Receptor (hPXR) against the NCATS DSHEA and TCM libraries: Luminescence readout (AID 1920059); also: 0% is about no effect
How it was run: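 hPXR-Luc HepG2 cells, 2000/well in 5% charcoal-stripped FBS medium, attached 5 h, then exposed 24 h at 37C to compounds. Viability by CellTiter-Fluor, then luciferase luminescence with ONE-Glo.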

[21] = target: Nuclear receptor subfamily 1 group I member 2 (Homo sapiens) (UniProt O75469); experiment: Dual reporter qHTS for antagonist of Pregnane X Receptor (hPXR) against the NCATS DSHEA and TCM libraries: Luminescence Readout (AID 1920060);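 also: HepG2 cells carrying hPXR luciferase reporter stimulated with rifampicin at 2 µM; 0% is about no effect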
How it was run: (§2)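 Antagonist mode: rifampicin 2 uM final co-added with compounds to hPXR-LucHepG2 cells for 24 h at 37C. Viability by CellTiter-Fluor, Ex/Em 405/540 nm, 1 h; reporter by ONE-Glo luminescence.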

[22] = Dual reporter qHTS for antagonist of Pregnane X Receptor (hPXR) against the NCATS DSHEA and TCM libraries: Fluorescence Readout (AID 1920061); also: 0% is about no effect
How it was run: as §2

[23] = target: Nuclear receptor subfamily 1 group I member 2 (Rattus norvegicus) (UniProt Q9R1A7); experiment: qHTS assay for small molecule activators of the rat pregnane X receptor (rPXR) signaling pathway (AID 651751; call rule not given here; also: 0% is about no effect); conditions: rPXR reporter cells, luciferase (One-Glo), 24 h
Sequence of Nuclear receptor subfamily 1 group I member 2 (Rattus norvegicus) (Q9R1A7 whole entry, looked up): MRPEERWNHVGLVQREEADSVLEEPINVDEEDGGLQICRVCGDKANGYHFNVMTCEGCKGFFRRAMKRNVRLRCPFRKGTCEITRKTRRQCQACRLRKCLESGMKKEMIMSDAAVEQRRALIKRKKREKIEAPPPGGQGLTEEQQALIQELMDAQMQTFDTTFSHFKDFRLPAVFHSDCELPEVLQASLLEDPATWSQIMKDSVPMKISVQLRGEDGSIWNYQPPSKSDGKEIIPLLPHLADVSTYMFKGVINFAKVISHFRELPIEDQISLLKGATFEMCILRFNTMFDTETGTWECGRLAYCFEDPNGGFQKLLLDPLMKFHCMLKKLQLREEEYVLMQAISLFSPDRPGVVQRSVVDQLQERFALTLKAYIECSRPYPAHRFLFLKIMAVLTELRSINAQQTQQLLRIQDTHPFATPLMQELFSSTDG

Sequence of Tumor necrosis factor (Homo sapiens) (P01375 whole entry, looked up): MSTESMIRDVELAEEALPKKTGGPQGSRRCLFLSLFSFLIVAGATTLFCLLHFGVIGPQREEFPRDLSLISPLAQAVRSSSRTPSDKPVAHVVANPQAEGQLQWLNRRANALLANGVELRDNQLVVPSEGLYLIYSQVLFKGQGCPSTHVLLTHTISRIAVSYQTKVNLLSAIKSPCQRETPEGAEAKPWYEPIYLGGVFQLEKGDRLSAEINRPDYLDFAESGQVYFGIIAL
Sequence of Nuclear receptor subfamily 1 group I member 2 (Homo sapiens) (O75469 whole entry, looked up): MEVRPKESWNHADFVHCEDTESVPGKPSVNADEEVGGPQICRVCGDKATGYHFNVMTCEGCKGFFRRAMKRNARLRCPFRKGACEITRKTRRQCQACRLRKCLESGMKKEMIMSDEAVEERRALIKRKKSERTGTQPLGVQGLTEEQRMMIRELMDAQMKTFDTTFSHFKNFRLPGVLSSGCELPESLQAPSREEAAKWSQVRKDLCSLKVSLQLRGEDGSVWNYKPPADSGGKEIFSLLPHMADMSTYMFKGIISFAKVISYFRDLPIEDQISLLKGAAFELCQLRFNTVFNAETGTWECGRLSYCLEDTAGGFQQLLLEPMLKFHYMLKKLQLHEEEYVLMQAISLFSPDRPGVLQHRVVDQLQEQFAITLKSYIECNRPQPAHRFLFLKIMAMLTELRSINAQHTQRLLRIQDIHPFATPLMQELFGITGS
Sequence of Voltage-gated inwardly rectifying potassium channel KCNH2 (Homo sapiens) (Q12809 whole entry, looked up): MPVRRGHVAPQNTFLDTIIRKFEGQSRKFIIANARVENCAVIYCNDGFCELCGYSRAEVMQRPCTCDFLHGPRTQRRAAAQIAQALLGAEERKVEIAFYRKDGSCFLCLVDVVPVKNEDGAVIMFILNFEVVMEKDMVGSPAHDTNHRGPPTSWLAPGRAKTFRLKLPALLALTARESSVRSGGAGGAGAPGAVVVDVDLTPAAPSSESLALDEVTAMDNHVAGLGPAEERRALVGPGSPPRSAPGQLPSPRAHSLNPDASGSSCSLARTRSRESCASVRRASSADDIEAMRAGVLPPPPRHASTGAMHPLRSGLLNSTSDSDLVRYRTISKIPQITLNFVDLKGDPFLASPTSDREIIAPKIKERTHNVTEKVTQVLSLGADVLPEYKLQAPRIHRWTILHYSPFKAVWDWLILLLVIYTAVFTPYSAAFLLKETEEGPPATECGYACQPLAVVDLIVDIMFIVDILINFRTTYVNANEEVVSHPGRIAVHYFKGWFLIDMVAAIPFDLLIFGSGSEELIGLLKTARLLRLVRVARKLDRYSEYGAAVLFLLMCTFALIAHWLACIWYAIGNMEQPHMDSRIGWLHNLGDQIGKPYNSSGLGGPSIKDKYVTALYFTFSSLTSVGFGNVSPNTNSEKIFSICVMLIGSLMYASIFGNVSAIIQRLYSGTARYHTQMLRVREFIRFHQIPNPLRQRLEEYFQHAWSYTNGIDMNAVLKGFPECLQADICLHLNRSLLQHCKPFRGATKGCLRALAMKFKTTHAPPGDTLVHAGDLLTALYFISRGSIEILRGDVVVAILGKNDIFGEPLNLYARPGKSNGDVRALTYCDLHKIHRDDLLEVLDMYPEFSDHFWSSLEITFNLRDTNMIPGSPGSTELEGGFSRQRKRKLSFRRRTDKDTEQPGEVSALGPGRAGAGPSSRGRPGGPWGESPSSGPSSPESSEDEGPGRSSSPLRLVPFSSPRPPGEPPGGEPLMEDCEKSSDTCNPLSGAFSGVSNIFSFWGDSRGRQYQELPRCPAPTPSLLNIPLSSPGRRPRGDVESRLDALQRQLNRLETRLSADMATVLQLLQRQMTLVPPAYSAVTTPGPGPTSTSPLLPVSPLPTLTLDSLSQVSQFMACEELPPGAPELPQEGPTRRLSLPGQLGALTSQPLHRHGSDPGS
Sequence of Nuclear receptor ROR-gamma (Homo sapiens) (P51449 whole entry, looked up): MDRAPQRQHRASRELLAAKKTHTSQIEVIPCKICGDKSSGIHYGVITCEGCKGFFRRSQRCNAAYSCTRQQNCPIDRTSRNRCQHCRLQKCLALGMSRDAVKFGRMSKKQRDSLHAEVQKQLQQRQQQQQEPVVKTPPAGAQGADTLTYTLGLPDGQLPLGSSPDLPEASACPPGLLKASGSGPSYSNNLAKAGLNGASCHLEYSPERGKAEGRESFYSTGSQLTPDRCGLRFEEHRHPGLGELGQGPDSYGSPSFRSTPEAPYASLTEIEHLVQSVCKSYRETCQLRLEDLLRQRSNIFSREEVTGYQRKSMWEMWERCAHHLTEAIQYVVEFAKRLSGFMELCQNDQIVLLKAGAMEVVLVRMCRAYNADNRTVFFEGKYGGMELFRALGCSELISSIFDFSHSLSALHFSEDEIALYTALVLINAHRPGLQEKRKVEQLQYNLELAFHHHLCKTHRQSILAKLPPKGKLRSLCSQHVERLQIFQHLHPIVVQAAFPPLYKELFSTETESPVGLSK
Sequence of Peroxisome proliferator-activated receptor alpha (Homo sapiens) (Q07869 whole entry, looked up, the tested form may be a part): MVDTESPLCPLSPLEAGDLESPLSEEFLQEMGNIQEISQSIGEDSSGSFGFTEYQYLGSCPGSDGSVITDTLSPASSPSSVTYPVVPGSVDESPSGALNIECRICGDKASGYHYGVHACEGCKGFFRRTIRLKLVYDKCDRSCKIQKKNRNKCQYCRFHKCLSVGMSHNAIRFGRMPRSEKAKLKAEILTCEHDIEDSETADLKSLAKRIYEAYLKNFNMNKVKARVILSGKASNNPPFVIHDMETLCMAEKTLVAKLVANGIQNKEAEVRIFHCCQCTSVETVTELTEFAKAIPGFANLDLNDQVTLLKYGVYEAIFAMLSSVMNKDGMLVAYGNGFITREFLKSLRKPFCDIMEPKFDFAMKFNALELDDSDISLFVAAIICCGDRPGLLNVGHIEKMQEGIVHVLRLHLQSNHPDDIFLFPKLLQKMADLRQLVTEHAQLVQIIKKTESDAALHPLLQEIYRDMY
Sequence of Cytochrome P450 3A4 (Homo sapiens) (P08684 whole entry, looked up, canonical isoform): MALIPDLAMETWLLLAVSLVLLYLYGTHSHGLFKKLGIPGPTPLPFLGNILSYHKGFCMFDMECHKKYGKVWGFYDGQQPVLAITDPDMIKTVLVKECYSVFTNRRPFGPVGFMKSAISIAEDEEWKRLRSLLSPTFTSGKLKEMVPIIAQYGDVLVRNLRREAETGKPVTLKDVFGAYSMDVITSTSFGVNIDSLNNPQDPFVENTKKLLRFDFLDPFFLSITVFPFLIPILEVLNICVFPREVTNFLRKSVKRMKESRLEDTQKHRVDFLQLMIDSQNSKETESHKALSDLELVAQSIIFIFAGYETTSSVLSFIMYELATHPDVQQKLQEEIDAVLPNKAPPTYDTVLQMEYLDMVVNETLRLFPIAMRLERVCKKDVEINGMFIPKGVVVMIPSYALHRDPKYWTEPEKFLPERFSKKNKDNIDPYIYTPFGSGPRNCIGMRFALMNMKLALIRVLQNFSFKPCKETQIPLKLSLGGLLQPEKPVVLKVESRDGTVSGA
Sequence of Cytochrome P450 2D6 (Homo sapiens) (P10635 whole entry, looked up): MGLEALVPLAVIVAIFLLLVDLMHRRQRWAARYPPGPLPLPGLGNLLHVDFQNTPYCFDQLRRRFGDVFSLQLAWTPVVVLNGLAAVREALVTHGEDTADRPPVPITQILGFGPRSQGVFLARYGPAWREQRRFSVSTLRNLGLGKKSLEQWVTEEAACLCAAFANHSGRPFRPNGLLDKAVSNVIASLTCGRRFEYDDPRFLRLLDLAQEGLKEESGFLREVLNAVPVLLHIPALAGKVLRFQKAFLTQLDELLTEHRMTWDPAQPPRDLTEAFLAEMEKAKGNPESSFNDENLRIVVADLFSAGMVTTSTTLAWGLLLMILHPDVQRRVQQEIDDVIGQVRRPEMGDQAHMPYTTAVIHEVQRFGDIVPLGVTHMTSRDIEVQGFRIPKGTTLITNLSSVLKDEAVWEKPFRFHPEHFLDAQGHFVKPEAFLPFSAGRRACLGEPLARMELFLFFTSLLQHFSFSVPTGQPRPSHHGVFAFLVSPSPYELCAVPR

CCCCCCCCCCCC(=O)O
inactive: Potency [1] | Potency [2] | Potency [3] | Potency [4] | outcome [5] | activation [6] 0.903% and 1.44% | max response [7] 9.6% and 16.5% | Potency [8] | Potency [9] | Potency [10] | max response [11] -8.75% and -7.33% | Potency [12] | outcome [13] | outcome [14] | Potency [15] | Potency [16] | outcome [17] | max response [18] 3.72% | outcome [19] | Potency [20] | outcome [21] | outcome [22] | max response [23] -4.75% and -1.77%
